Compound activity deposited in PubChem BioAssay by National Center for Advancing Translational Sciences (NCATS).
FLuc inh = Photinus pyralis luciferase inhibition; P08659; purified P. pyralis luciferase, luminescence, biochemical; Potency, µM (doses to about 115 µM), usual class: inhibitors; hit rate 2.5% among 76,000; AID 1347043; note: nearly all actives have a fitted effect of over 65% in size
Target sequence (P08659 whole entry, looked up): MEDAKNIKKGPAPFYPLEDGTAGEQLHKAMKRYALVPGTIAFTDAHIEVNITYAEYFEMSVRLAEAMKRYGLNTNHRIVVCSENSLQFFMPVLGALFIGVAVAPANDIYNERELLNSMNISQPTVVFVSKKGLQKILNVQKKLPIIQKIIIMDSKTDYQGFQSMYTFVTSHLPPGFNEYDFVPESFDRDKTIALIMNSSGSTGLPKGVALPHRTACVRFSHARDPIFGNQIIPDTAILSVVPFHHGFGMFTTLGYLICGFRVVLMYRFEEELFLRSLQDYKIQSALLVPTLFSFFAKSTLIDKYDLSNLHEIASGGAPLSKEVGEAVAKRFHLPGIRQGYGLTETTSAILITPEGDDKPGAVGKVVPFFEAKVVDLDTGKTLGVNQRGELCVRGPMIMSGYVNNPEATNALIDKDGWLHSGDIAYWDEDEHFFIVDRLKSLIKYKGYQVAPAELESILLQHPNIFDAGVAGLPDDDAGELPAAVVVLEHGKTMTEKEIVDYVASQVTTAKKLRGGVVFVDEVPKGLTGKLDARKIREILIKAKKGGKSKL
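FLuc 10nM, D-luciferin 10uM, ATP 10uM, Mg acetate 10mM, Tris acetate pH 7.5, Tween/BSA; cpd qHTS; enzyme added last; CCD luminescence.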
hNpr1 antagonist = antagonists of human natriuretic peptide receptor Npr1; P16066; HEK293 hNpr1 GloSensor cGMP, ANP-stimulated luminescence; Potency, µM (highest dose often 46.3 µM), inactives show at the top dose activity change, negative = inhibition, actives largely listed as inhibitors; hit rate 1.6% among 76,000; AID 1347048; calls by dose curve; note: nearly all actives have a fitted effect of over 60% in size
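Compound pre-incubated 30 min at room temperature on GloSensor-loaded HEK293 cells stably carrying hNpr1 and the pGS-40F cGMP biosensor. Stimulation uses hNppA at 0.1 nM final; luminescence is taken at baseline and 20 min post-agonist.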
HEK293 tox = kills HEK 293 cells. hit rate 6.6% among 94,000. Potency, µM (titrated, usually from 115 µM), for the others: at the highest dose activity change, negative = cytotoxicity, most hits filed as inhibitors. HEK 293 viability, ATP luminescence (CellTiter-Glo), 48-72 h. AID 1345083; note: nearly all actives have a fitted effect of over 60% in size
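Read-out: CellTiter-Glo ATP luminescence. Cells: HEK 293, 250 cells/well. Exposure: 48 or 72 hr, 37 degree Celsius.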
NIH3T3 tox = cytotoxic compounds in NIH 3T3 cells; Potency, µM (titrated, usually from 96.7 µM), for inactives: at the highest dose activity change, negative = cytotoxicity, actives largely listed as inhibitors; NIH 3T3 viability, CellTiter-Glo ATP luminescence, 48-72 h; hit rate 4.3% among 94,000; note: nearly all actives have a fitted effect of over 55% in size
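Mouse fibroblast NIH 3T3 cells, 400 per well, received compound via pintool and were incubated for 48 or 72 hr prior to CellTiter-Glo ATP luminescence measurement.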
The depositor's hits bear a star; i = inactive; ? = inconclusive; nt = no result given; [ ] = another dose, or the depositor's remark. Shown are actives, neighbours in structure and some others; about 11% of the full set was active somewhere. Unless noted, calls come from the whole dose curve; as a rule, active = well fitted curve in the direction sought with a large enough effect; inconclusive = small, poorly fitted or top-dose-only effect, or another doubt; inactive = no such curve, though single readings can be large; an effect the other way counts as inactive or inconclusive. % is set by controls: 0 for no effect and ±100 for the full control effect; potency is the fitted concentration of half-maximal effect.

SMILES | FLuc inh | hNpr1 antagonist | HEK293 tox | NIH3T3 tox
CC1=C[C@@H](CNC(=O)c2ccccc2)[C@H](C(C)C)C[C@H]1Cc1nc2ccncc2[nH]1 | i | ? | 79µM* | ?
Cc1cccc(-n2nc(C)c(CCC(=O)N(C)C(C)C)c2Oc2ccccc2C)c1 | i | ? | ? | 28µM*
COc1ccc(CN2Cc3[nH]nc(-c4ccc(N5CCN(C)CC5)cc4)c3CC2=O)cc1 | i | -3%[70.6 µM] | 45µM* | 79µM*
CN(C)CCNC(=O)c1nc2nc(-c3ccccc3)c(Cl)cc2n1C | i | -1%[70.6 µM] | -24%[172 µM] | ?
CSc1cccc(NC(=O)C2CCN(c3cnc4nccnc4c3)CC2)c1 | i | -2% | 8.9µM* | 6.3µM*
Cn1ccc(NC(=O)C(C)(C)Oc2nn(CC3CC3)c3ccc(CN4CCCC4)cc23)n1 | i | 3%[70.6 µM] | ? | -19%[138 µM]
O=C(CN1C(=O)CCC1=O)N1CCC(CCOc2ccccc2F)C1 (centres undefined) | i | ? | 45µM* | -28%
C#CCNC(=O)C1CCN(c2nccc(Nc3ccccc3Cl)n2)CC1 | nt | nt | ? | 45µM*
O=C1NCCCCCN(Cc2cn[nH]c2-c2ccccc2)[C@H]2CCC[C@@H]12 | i | 3% | ? | ?
CN(C)c1ccc(CN2CCC3(C2)C(=O)N(Cc2ccccc2)c2ccccc23)cc1 (centres undefined) | i | -11% | 35µM* | ?
CC(=O)N1CCN(C(=O)c2cc(-c3ccc(Cl)cc3Cl)c3nncn3n2)CC1 | nt | nt | -27% | -30%
COc1cc(CNC(=O)[C@H]2CCC[C@H]2NC(=O)c2ccc(OC)nc2)cc(OC)c1 | i | -1% | -29% | -23%
COc1ccc(-c2[nH]nc3ncc(-c4ccc([S+](C)(=O)[O-])cc4)nc23)c(C)c1 | i | -20%[70.6 µM] | 56µM* | ?
O=C(Nc1ccc(F)cc1)C1CCCN(c2nc3ncccc3o2)C1 (centres undefined) | i | 0%[70.6 µM] | -14%[172 µM] | -21%[138 µM]
Cn1cc(-c2ccc3c(n2)CN(Cc2ccccc2)C(=O)CO3)cn1 | i | -4%[70.6 µM] | ? | 40µM*
Cc1nc(N2CCN(C(=O)c3ccc(F)c(Cl)c3)CC2)cc(C(F)(F)F)n1 | i | -4% | ? | -22%
C#CCNC(=O)c1nc(-c2ccc(Cl)cc2)c2ccccn12 | 45µM* | -1%[70.6 µM] | ? | ?
CCc1nc2c(c(-c3ccc(O)cc3)n1)CCN(C(=O)Cc1ccc(F)cc1)CC2 | nt | nt | -11% | -24%
COc1ccccc1-c1cccc(C(=O)O)c1 | nt | nt | -14%[172 µM] | i
O=C1COc2ccc(-c3ccccc3)nc2CN1CCOc1ccccc1 | i | -27%[70.6 µM] | ? | 45µM*
CCn1ccc(C(=O)N2CC(c3nc(CCOC)no3)C2)n1 | nt | nt | 0% | -19%
Cc1ccc(C(=O)NCCn2cccc2-c2nc(-c3ccc4c(c3)OCO4)no2)cc1 | ? | -14% | -22% | -11%
Cc1cc2cc(-c3c(C)noc3C)nc(NC3CCN(C)CC3)c2o1 | i | 4%[70.6 µM] | 100µM* | 35µM*
O=C(c1ccc(Cl)cc1)N1CC2(CCCN(C3COC3)C2)Cc2ccccc21 (centres undefined) | nt | nt | ? | -12%
CCOc1nccn2c(-c3ccc(CN4CCNC(=O)C4)cc3)cnc12 | i | 5%[70.6 µM] | -2%[172 µM] | ?
SMILES | FLuc inh | hNpr1 antagonist | HEK293 tox | NIH3T3 tox
COc1cccc(-c2ccc(C(=O)N3CCC(N[S+](=O)([O-])c4ccccc4)CC3)cc2)c1 | nt | nt | 20µM* | ?
CCOC(=O)C1(C/C=C/c2ccccc2)CCCN(C(=O)C2CCOCC2)C1 (centres undefined) | i | -25% | 89µM* | -7%
O=C(NC1CCCCCC1)c1ccc2oc(-c3ccncc3)nc2c1 | nt | nt | 35µM* | -24%
CN1c2cc(C(=O)Nc3ccc4c(c3)OCCO4)ccc2C(=O)N2CCCCCC21 (centres undefined) | 13µM* | -6% | ? | ?
COCC(=O)N1CCN(c2nccc(Nc3ccccc3F)n2)CC1 | nt | nt | 2% | -20%
COCc1ncc(C)n1CCNC(=O)c1cc(-c2ccc(C)c(C)c2)n[nH]1 | ? | ? | ? | -18%
CCCCOc1ccc(C(=O)N2CCC[C@H]2c2nc(-c3ccc(C)cc3)no2)cc1 | i | -24% | 22µM* | 35µM*
O=C(NC[C@H]1Cn2cc(-c3ccccc3)nc2CO1)c1ccc2c(c1)OCO2 | ? | -29%[70.6 µM] | ? | ?
COC(=O)[C@@H]1Cc2ncn(C)c2CN1S(=O)(=O)c1ccc2ccccc2c1 | i | 0%[70.6 µM] | -7%[172 µM] | 79µM*
O=C(Cc1cccc(Cl)c1)N1CCCC(C(=O)N2CCCC2c2nc3ccncc3[nH]2)C1 (centres undefined) | nt | nt | 2% | i
CCN1c2cc(C(=O)Nc3ccc(C)c(F)c3)ccc2C(=O)N2CCCCC21 (centres undefined) | i | 0% | ? | 28µM*
CS(=O)(=O)N1CCC(OC2CCN(C(=O)Nc3ccc(F)cc3)CC2)CC1 | i | 0% | 1% | -9%
COc1ccccc1Nc1ccnc(N2CCCC(C(=O)NCc3cccs3)C2)n1 (centres undefined) | nt | nt | ? | 32µM*
Cc1ccc(C)c(S(=O)(=O)N2CCCC(Cn3c(C4CC4)nc4cccnc43)C2)c1 (centres undefined) | i | -14% | 40µM* | ?
COc1cc2cc(CN3CCC(N(C)C)C3)c(-c3cccc(Cl)c3)nc2cc1OC (centres undefined) | ? | -1% | ? | ?
C[C@@H]1C(=O)O[C@H]2[C@H]1CC[C@@]1(C)Cc3sc(NS(=O)(=O)c4ccc(F)cc4F)nc3[C@@H](C)[C@H]21 | i | 5% | -4% | ?
Cc1nn2c(c1-c1ccccc1C(C)C)N(Cc1ccc(F)cc1)CCC2 | i | -15%[70.6 µM] | 50µM* | 28µM*
CN(C)c1cccc(-c2cc(C(=O)NCCc3ccccn3)c3c(c2)ncn3C)c1 | i | -1%[70.6 µM] | ? | ?
CC(C)c1noc(C2CCCN(Cc3cn(C(C)C)c4ccccc34)CCC(=O)NCC2)n1 (centres undefined) | i | -7% | 40µM* | ?
O=c1cc(N2CCOCC2)oc2c(-c3ccncc3)nccc12 | i | 0%[70.6 µM] | ? | 22µM*
CN1CCN(c2ccc3ncc(Nc4cccc(C(F)(F)F)c4)n3n2)CC1 | i | -26%[70.6 µM] | 100µM* | ?
COC(=O)CNC(=O)c1cc(-c2ccccc2OC)c2cccn2n1 | nt | nt | -24% | 3%
O=C(C1CCC1)N1CCNc2cnc(Nc3ccccc3)nc2C1 | i | -29%[70.6 µM] | ? | ?
COc1ccc(Nc2nc(-c3c(C)noc3C)cc3cc(CO)oc23)cc1OC | i | -8%[70.6 µM] | ? | ?
O=C(c1ccccc1F)N1CCC(C(=O)N2CCC(N3CCOCC3=O)CC2)CC1 | nt | nt | i | 0%
COCCN1Cc2[nH]nc(-c3ccc(OC)c(F)c3)c2CC1=O | i | 3%[70.6 µM] | 2%[172 µM] | 79µM*
Cc1cc(F)ccc1-c1[nH]nc2ncc(-c3cccnc3)nc12 | i | -20%[70.6 µM] | ? | -29%[138 µM]
CCOc1ccccc1CN1CCC2(CCN(C(=O)Cc3cccc(Cl)c3)CC2)Oc2ccccc21 | i | -1% | -18% | -12%
